According to PubChem BioAssay AID1159580 (chemical genetic matrix, 2015):
Values joined by “and” are separate entries in the source; they are usually repeats but may differ in a detail not shown here. Equal entries are not always repeated. The whole screen tested about 5,500 compounds, of which about 2,000 (36%) were called active. Another 18% or so got no clear call; they are omitted. Cut-off read from the data, not from the text of the source: active = normalized growth mostly below about 0.91 (no sharp cut-off); inconclusive = no clear call, values can overlap the other calls; inactive = mostly above about 0.92. The list shows a part of the results.

Experiment: chemical genetic growth profiling, strain panel (AID 1159580);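 note: tested at 20 µM; growth read once vehicle control cultures reached saturation at 30 °C; 1 = growth at the plate median or of vehicle wells; lower values mean less growth of the strain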
Details: S. cerevisiae deletion strains, growth OD

Measured: normalized growth

NCC(N)C(=O)c1ccccc1 (stereo not drawn)
inactive: locus YAL013W, strain DEP1, hits give low values 1.01 | locus YAL021C, strain ccr4, hits give low values 0.979 | locus YAL026C, strain drs2, hits give low values 1.06 | locus YAL030W, strain snc1, hits give low values 1.02 | locus YBL061C, strain skt5, hits give low values 1.03 | locus YBR009C, strain hhf1, hits give low values 1.04 | locus YBR021W, strain FUR4, hits give low values 0.993 | locus YBR023C, strain chs3, hits give low values 1.02 | locus YBR171W, strain sec66, hits give low values 1.04 | locus YBR229C, strain ROT2, hits give low values 1.01 | locus YBR231C, strain swc5, hits give low values 1.02 | locus YBR279W, strain paf1, hits give low values 1.03 | locus YCL011C, strain gbp2, hits give low values 1.02 | locus YCL016C, strain dcc1, hits give low values 1.01 | locus YCL029C, strain bik1, hits give low values 0.995 | locus YCL061C, strain MRC1, hits give low values 1.03 | locus YCL069W, strain vba3, hits give low values 1.02 | locus YCR088W, strain abp1, hits give low values 1.02 | locus YDL005C, strain med2, hits give low values 1.03 | locus YDL035C, strain GPR1, hits give low values 1.02 | locus YDL040C, strain nat1, hits give low values 1.02 | locus YDL074C, strain BRE1, hits give low values 1.01 | locus YDL101C, strain DUN1, hits give low values 1.01 | locus YDL185W, strain tfp1, hits give low values 1 | locus YDL192W, strain arf1, hits give low values 1.01 | locus YDR001C, strain nth1, hits give low values 1.01 | locus YDR069C, strain doa4, hits give low values 1.02 | locus YDR101C, strain arx1, hits give low values 0.997 | locus YDR137W, strain rgp1, hits give low values 1.03 | locus YDR150W, strain NUM1, hits give low values 1.01 | locus YDR159W, strain sac3, hits give low values 1.05 | locus YDR162C, strain NBP2, hits give low values 1.02 | locus YDR195W, strain ref2 1.01 | locus YDR297W, strain sur2, hits give low values 1.02 | locus YDR318W, strain mcm21, hits give low values 1.01 | locus YDR334W, strain swr1, hits give low values 1.02 | locus YDR335W, strain msn5, hits give low values 1.03 | locus YDR388W, hits give low values 0.998 | locus YDR392W, strain spt3, hits give low values 0.962 | locus YDR502C, strain sam2, hits give low values 0.988 | locus YEL003W, strain gim4, hits give low values 1.04 | locus YEL037C, strain rad23, hits give low values 1.03 | locus YEL061C, strain CIN8 (second series), hits give low values 1.03 | locus YEL061C, strain CIN8, hits give low values 1.01 | locus YER015W, strain faa2, hits give low values 1.03 | locus YER016W, strain bim1, hits give low values 1.03 | locus YER110C, hits give low values 1 | locus YER111C, strain swi4, hits give low values 1.03 | locus YER155C, strain BEM2 (second series), hits give low values 0.99 | locus YER155C, strain BEM2, hits give low values 1.01 | locus YER167W, strain BCK2, hits give low values 1.01 | locus YFR010W, strain ubp6, hits give low values 1.03 | locus YGL078C, strain dbp3, hits give low values 1.02 | locus YGL086W, strain mad1, hits give low values 0.999 | locus YGL167C, strain pmr1, hits give low values 1.03 | locus YGL173C, strain kem1, hits give low values 1.06 | locus YGL227W, strain vid30, hits give low values 1.02 | locus YGL240W, strain doc1, hits give low values 1.01 | locus YGL248W, strain PDE1, hits give low values 1.02 | locus YGL253W, strain hxk2, hits give low values 1.05 | locus YGR135W, strain pre9, hits give low values 1 | locus YGR229C, strain SMI1, hits give low values 1.02 | locus YGR252W, strain gcn5, hits give low values 0.96 | locus YHR013C, strain ard1, hits give low values 1.04 | locus YHR027C, strain rpn1, hits give low values 1.04 | locus YHR030C, strain SLT2, hits give low values 1.01 and 0.973 | locus YHR079C, strain IRE1 (second series), hits give low values 1 | locus YHR079C, strain IRE1, hits give low values 0.97 | locus YHR094C, strain hxt1, hits give low values 0.996 | locus YHR129C, strain ARP1, hits give low values 1.01 | locus YHR142W, strain chs7, hits give low values 1.05 | locus YHR200W, strain rpn10, hits give low values 0.999 | locus YIL066C, strain RNR3, hits give low values 1.01 | locus YIL073C, strain SPO22, hits give low values 0.986 | locus YIL125W, strain kgd1, hits give low values 1 | locus YIR030C, strain dcg1, hits give low values 1 | locus YJL092W, strain hpr5, hits give low values 1.03 | locus YJL095W, strain BCK1 (second series), hits give low values 1.03 | locus YJL095W, strain BCK1, hits give low values 1.02 and 0.963 | locus YJL115W, strain asf1, hits give low values 1.03 | locus YJL129C, strain trk1, hits give low values 1.04 | locus YJL134W, strain LCB3, hits give low values 1.01 | locus YJL154C, strain vps35, hits give low values 1.02 | locus YJL164C, strain tpk1, hits give low values 1.03 | locus YJL166W, strain qcr8, hits give low values 1.02 | locus YJL168C, strain set2, hits give low values 1.01 | locus YJL187C, strain SWE1 (second series), hits give low values 1 | locus YJL187C, strain SWE1, hits give low values 1.05
